Measured values from the supplement of paper PMC10681739.

Target: T1, ETS1 (UniProt P14921)
T1 sequence: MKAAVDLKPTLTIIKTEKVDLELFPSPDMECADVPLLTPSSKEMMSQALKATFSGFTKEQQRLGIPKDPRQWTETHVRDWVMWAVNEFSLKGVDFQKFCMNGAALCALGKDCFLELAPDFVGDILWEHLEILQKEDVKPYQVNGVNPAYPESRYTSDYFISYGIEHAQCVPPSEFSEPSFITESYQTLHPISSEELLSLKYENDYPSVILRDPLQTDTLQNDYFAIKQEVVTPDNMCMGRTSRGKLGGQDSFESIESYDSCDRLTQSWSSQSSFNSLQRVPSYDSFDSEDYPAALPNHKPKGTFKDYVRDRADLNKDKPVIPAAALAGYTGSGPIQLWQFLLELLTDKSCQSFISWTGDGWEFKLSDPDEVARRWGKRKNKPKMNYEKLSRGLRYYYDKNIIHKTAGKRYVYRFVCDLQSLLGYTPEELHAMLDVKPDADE
Experiment: ETS1 binding intensity (PBM fluorescence) in presence of RUNX1, normalised to ETS1-only experiment (arbitrary fluorescence units); higher = stronger binding
Conditions: ETS1 concentration 1 nM; RUNX1 concentration 25 nM
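Wherever RUNX1 binding intensity (PBM fluorescence) in presence of ETS1, normalised to RUNX1-only experiment is given: Full-length recombinant human ETS1 or RUNX1 bound to double-stranded 36-bp genomic probes on microarrays, detected by protein-specific primary antibody and Alexa488 secondary, spot fluorescence as median of four replicate spots.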

Sequence	ETS1 binding intensity
CTCGCGATTCCTCTTCCGCTGCGGTCTCCTTAACAC	841
CTTCGACCCCGGAAGCGCTAACCACCCCGGGGGCCG	5880
GACTTGGGGGAAGTGGCTTGGTTTGCGTGGTTTCTC	546
CTTCACTATGCATCCTGTACTGCAACCACACCAAAC	793
GGGGCCTCTGCTACTTCCTAGACCGCAAAATGGAGA	1570
GGACACAGGCTTCCGCGTTACCGACACCGCGTGGGG	311
TTGACCCGGACGTGGACAAAAGACCGCAAAGGACGC	3090
TGCTCAGAAGGGCATCCGGTTGCGGAGAAGGTACAC	2000
CACCTAAAGCCATTGGGATGTGGTTTCTCTTTTTCA	894
AACCTGCAGACTTCCTGCCATGTGACCACAGGGTCT	3140
TGCAGCTATGGCCGGAAGCCTGTGGGTGTGGGAGGA	4580
TGCCTTCTACTCCGGAACTCAGACCGCTGCCTTCTA	979
TGTCAGCTGCGTTTCCGCGGTCGCGGGTGAGTGTGC	588
CTGCCCACCGGAAACGATGGCGCGAGGCCGCAGAGC	7790
GAAGCGCTGGGCGGAAGTGGCTGTGGCTTTGCCCTT	14300
CTTACAGTCACAACAGGATGTGGTTTGACATTTACT	32800
ACTCCAGAGGAAGTGGCAAGACGAGCGCGGTAACGG	1560
CAAAAGTGCTTCCTCTCGAGGGGTTGTGGTTCTTAC	520
TCTCCCGGAACTGCTCCTTCACCATGATGACCGCTG	542
CCTCTGTTCTTCACAGGAAGCCACAGGCCTCCCCTG	3160

Sequence	ETS1 binding intensity
GAGGCGTTTCCGCCTCCTTTTCGCGGTTGCCTTCTC	761
GGCCGACGGGAAGTGTAGTCCGGCCTGCGGTCCGGG	1910
CCTCAATTTCCTGGCCAGAGAAACCACTGCCTCTCA	526
CCAAGCACTTCCTGCTGTTAGCTTTGTGGGCTGAGT	1020
GCAGGGACCGGAAGTCCATGGCTCTGCCGCAACCCT	13700
GAGCAAACGGAGGCAGGAAGTGGTTATGTAACTTCA	12400
CAAGGGAACATCCTTAAACAGCTTGTGGTATTGCTG	1060
GAGGTGCCGGAAGCCAGTAGGTGGTTTTGGGTGCTA	2120
GTTTTCAAGGCAGGAAGTGGCTGTGGTGGCACGGAG	21300
AGCGGCTGCACAGGAAGTTGGTTTTCACAAAGGCAA	6650
GCCCCCGGCTGGGCAGGATGTGGTGGCAGCTGCAGG	5380
TACCTACAGGAAATGAGACACACCGCAGGCCGATCC	7670
GTTGCCCCACTTCCTGCCAGTGGTTTTTGGTTGGCC	4220
TACAGGAACTTCCTGCGCGGCTGCTGTGGTTGCGAG	1350
GTCACCATTTCCGGGCCTCCGCGGTGTCCCCACCCC	2870
CAAGAGCCGGAAGTCCCTTGTGCCGCAGTCCTTCCC	6680
ACCTGTGTTCTGGCAGGATGTGGTTGACCTCAGCAG	18700
AAAACAAGGACTTCCGCCTCCCTGCGGTCCCTCCCC	2730
GGGCGGAAGTGCGTCACTATGTCCGACCCGCAGTGC	2050
GTGTGCGTGAGAAGAGGAAGTGGTTAGGAAGACACA	12200

Target: RUNX1 (UniProt Q01196)
Experiment: RUNX1 binding intensity (PBM fluorescence) in presence of ETS1, normalised to RUNX1-only experiment (arbitrary fluorescence units); higher = stronger binding
Conditions: RUNX1 concentration 2 nM; ETS1 concentration 25 nM
Experimental: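 Cooperative gcPBM on 36-bp genomic probes with neighbouring ETS1 and RUNX1 sites. Recombinant human RUNX1 (2 nM) was incubated alone or with ETS1 (25 nM) and detected with anti-RUNX1 antibody plus Alexa488 secondary. Values are medians over 4 replicate spots; the RUNX1+ETS1 data were normalised to the RUNX1-only data. The probes sit in constant array flanks that are not printed.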

Sequence of RUNX1 (Q01196 whole entry): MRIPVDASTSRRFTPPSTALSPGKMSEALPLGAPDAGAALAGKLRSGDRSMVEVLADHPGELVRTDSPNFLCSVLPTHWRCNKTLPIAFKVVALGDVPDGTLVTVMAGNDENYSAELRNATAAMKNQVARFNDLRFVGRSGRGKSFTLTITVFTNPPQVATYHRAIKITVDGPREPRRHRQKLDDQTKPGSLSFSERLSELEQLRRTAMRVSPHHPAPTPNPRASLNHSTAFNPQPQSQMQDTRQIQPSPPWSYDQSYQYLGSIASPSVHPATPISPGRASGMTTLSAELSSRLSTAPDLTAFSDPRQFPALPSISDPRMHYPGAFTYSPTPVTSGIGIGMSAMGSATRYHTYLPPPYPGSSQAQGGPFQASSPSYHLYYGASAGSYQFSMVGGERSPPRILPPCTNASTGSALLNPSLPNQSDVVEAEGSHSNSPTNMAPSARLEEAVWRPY

Sequence	RUNX1 binding intensity
CTCGCGATTCCTCTTCCGCTGCGGTCTCCTTAACAC	2170
CTTCGACCCCGGAAGCGCTAACCACCCCGGGGGCCG	1370
GACTTGGGGGAAGTGGCTTGGTTTGCGTGGTTTCTC	1060
CTTCACTATGCATCCTGTACTGCAACCACACCAAAC	1910
GGGGCCTCTGCTACTTCCTAGACCGCAAAATGGAGA	6150
GGACACAGGCTTCCGCGTTACCGACACCGCGTGGGG	934
TTGACCCGGACGTGGACAAAAGACCGCAAAGGACGC	1540
TGCTCAGAAGGGCATCCGGTTGCGGAGAAGGTACAC	1370
CACCTAAAGCCATTGGGATGTGGTTTCTCTTTTTCA	1010
AACCTGCAGACTTCCTGCCATGTGACCACAGGGTCT	2160
TGCAGCTATGGCCGGAAGCCTGTGGGTGTGGGAGGA	906
TGCCTTCTACTCCGGAACTCAGACCGCTGCCTTCTA	946
TGTCAGCTGCGTTTCCGCGGTCGCGGGTGAGTGTGC	1360
CTGCCCACCGGAAACGATGGCGCGAGGCCGCAGAGC	1660
GAAGCGCTGGGCGGAAGTGGCTGTGGCTTTGCCCTT	1620
CTTACAGTCACAACAGGATGTGGTTTGACATTTACT	3860
ACTCCAGAGGAAGTGGCAAGACGAGCGCGGTAACGG	1330
CAAAAGTGCTTCCTCTCGAGGGGTTGTGGTTCTTAC	1070
TCTCCCGGAACTGCTCCTTCACCATGATGACCGCTG	1090
CCTCTGTTCTTCACAGGAAGCCACAGGCCTCCCCTG	1050

Sequence	RUNX1 binding intensity
GAGGCGTTTCCGCCTCCTTTTCGCGGTTGCCTTCTC	2790
GGCCGACGGGAAGTGTAGTCCGGCCTGCGGTCCGGG	1050
CCTCAATTTCCTGGCCAGAGAAACCACTGCCTCTCA	1810
CCAAGCACTTCCTGCTGTTAGCTTTGTGGGCTGAGT	1600
GCAGGGACCGGAAGTCCATGGCTCTGCCGCAACCCT	1250
GAGCAAACGGAGGCAGGAAGTGGTTATGTAACTTCA	2170
CAAGGGAACATCCTTAAACAGCTTGTGGTATTGCTG	1060
GAGGTGCCGGAAGCCAGTAGGTGGTTTTGGGTGCTA	1180
GTTTTCAAGGCAGGAAGTGGCTGTGGTGGCACGGAG	1570
AGCGGCTGCACAGGAAGTTGGTTTTCACAAAGGCAA	1190
GCCCCCGGCTGGGCAGGATGTGGTGGCAGCTGCAGG	1320
TACCTACAGGAAATGAGACACACCGCAGGCCGATCC	1770
GTTGCCCCACTTCCTGCCAGTGGTTTTTGGTTGGCC	4040
TACAGGAACTTCCTGCGCGGCTGCTGTGGTTGCGAG	1680
GTCACCATTTCCGGGCCTCCGCGGTGTCCCCACCCC	2900
CAAGAGCCGGAAGTCCCTTGTGCCGCAGTCCTTCCC	1510
ACCTGTGTTCTGGCAGGATGTGGTTGACCTCAGCAG	2700
AAAACAAGGACTTCCGCCTCCCTGCGGTCCCTCCCC	1880
GGGCGGAAGTGCGTCACTATGTCCGACCCGCAGTGC	1010
GTGTGCGTGAGAAGAGGAAGTGGTTAGGAAGACACA	1900
